Experimental data published in PubChem BioAssay (NCATS).
Results filed as inconclusive are left out. The source made the active and inactive calls. Calls follow the shape of the dose curve; as a rule, active = well fitted curve in the direction sought with a large enough effect; inconclusive = small, poorly fitted or top-dose-only effect, or another doubt; inactive = no such curve, though single readings can be large; an effect the other way counts as inactive or inconclusive.

Assays:
[1] = molecular target: Glutathione peroxidase 1 (Homo sapiens) (UniProt P07203); assay: Primary qHTS Assay for Inhibitors of Recombinant Selenoprotein Glutathione Peroxidase 1 (GPX1) (AID 1845191); also: nearly all actives have a fitted effect of over 65% in size; also: potency is read from the fitted curve at half-maximal effect; as to activity, negative = inhibition: % is scaled to controls: 0 for no effect and ±100 for the full control effect
Procedure, shortened: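 GR-coupled readout: NADPH consumption tracked by fluorescence, ex 340/em 450 nm, at t=0 and after 15 min at RT. Final mix 10 nM GPX1, 1 mM GSH, 0.5 mM CHP, 0.5 mM NADPH, 100 nM GR, 0.01% BSA, following 30 min enzyme–compound preincubation.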

[2] = molecular target: Phospholipid hydroperoxide glutathione peroxidase GPX4 (Homo sapiens) (UniProt P36969); assay: Primary qHTS Assay for Inhibitors of Recombinant Selenoprotein Glutathione Peroxidase 4 (GPX4) (AID 1845192); also: nearly all actives have a fitted effect of over 65% in size
Procedure, shortened: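 Steps: GPX4 plus compound, 30 min RT; add GR/GSH/NADPH master mix; start with cumene hydroperoxide; read 340/450 nm fluorescence at 0 and 15 min. Finals were 200 nM GPX4, 1 mM GSH, 0.5 mM CHP, 0.5 mM NADPH, 100 nM GR.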

[3] = molecular target: Luciferin 4-monooxygenase (Photinus pyralis) (UniProt P08659); assay: Primary firefly luciferase (FLuc) qHTS assay for identification of artifact compounds. (AID 1845220); also: nearly all actives have a fitted effect of over 60% in size; also: potency is read from the fitted curve at half-maximal effect
Procedure, shortened: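 Enzymatic FLuc inhibition assay: compounds pre-exposed to luciferin/ATP (10 uM each) for 15 min, then purified P. pyralis enzyme at 10 nM added. Read-out: luminescence at 5 min.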

[4] = Primary fluorescence-based thiol-reactive (MSTI) qHTS assay for identification of artifact compounds. (AID 1845221); also: nearly all actives have a fitted effect of over 65% in size; also: potency is read from the fitted curve at half-maximal effect;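 as to activity change, negative = thiol reactive: series mostly up to about 54 µM; thiol-reactive compounds lower the probe fluorescence signal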
Procedure, shortened: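 Curve-fitted percent inhibition (4-parameter Hill) derived from fluorescence, Ex 525/Em 598 nm, scaled with Acetyl-MSTI and MSTI; 1 h incubation at room temperature.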

[5] = tested on: Nanoluciferase (engineered Oplophorus gracilirostris luciferase); assay: Primary Nanoluciferase (NLuc) qHTS assay for identification of artifact compounds. (AID 1845222);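 also: NLuc secreted into diluted conditioned medium of S16 cells; series mostly up to about 54 µM; 0% = DMSO and -100% = no enzyme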
Procedure, shortened: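 S16 cell supernatant NLuc, 1:55; cpds qHTS; 15 min RT dark; Nano-Glo substrate 1:100, 5 min; luminescence; Hill fit of % inhibition.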

[6] = Primary redox qHTS assay for identification of artifact compounds. (AID 1845223);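 also: 0% = DMSO and 100% = reference compound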
Procedure, shortened: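 Redox-cycling detection via DTT (250 uM final) oxidation coupled to Amplex Red (25 uM)/HRP (250 mU/mL) in HBSS. 15 min preincubation plus 30 min after DTT, room temperature. Ex/Em 525/598 nm; 4-parameter Hill fit against DMSO and 10 uM DA3003.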

Chain of Phospholipid hydroperoxide glutathione peroxidase GPX4 (Homo sapiens) (P36969 whole entry, looked up): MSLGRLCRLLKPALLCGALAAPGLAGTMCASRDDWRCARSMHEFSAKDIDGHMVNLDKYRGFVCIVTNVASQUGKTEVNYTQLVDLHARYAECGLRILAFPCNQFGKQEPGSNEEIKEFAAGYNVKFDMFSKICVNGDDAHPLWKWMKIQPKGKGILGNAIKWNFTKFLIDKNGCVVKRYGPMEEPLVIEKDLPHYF
Chain of Glutathione peroxidase 1 (Homo sapiens) (P07203 whole entry, looked up): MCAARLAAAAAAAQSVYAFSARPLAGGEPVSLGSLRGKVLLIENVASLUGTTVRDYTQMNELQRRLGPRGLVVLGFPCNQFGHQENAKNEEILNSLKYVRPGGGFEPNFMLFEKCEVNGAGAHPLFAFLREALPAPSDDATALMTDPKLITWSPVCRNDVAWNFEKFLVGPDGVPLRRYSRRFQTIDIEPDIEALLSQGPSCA

CC1(C)CC[C@]2(C(=O)O)CC[C@]3(C)C(=CCC4[C@@]5(C)C[C@@H](O)[C@H](O)[C@@](C)(CO)C5CC[C@]43C)[C@@H]2[C@@H]1O (stereo not given in full)
active: Potency [4] 10.3 µM
inactive: Potency [1] | Potency [2] | Potency [3] | Potency [5]

C=C1CO[C@@]2(O[C@H]3CC4C5CC=C6C[C@@H](O)C[C@@H](O[C@@H]7OC[C@H](O)[C@H](O[C@@H]8OC[C@@H](O)[C@H](O)[C@H]8O)[C@H]7O[C@@H]7O[C@@H](C)[C@H](OC(C)=O)[C@@H](OC(C)=O)[C@H]7OC(C)=O)[C@]6(C)C5CC[C@]4(C)[C@@H]3[C@@H]2C)[C@@H](O)[C@H]1OC1OC(C)C(O)C(O)C1O (stereo not given in full)
inactive: activity, negative = inhibition [1] 0.917% [at 9.52 µM] | outcome [2] inactive [at 9.73 µM] | outcome [3] inactive [at 11.6 µM] | activity change, negative = thiol reactive [4] 69.1% [at 11.5 µM] | activity, negative = inhibition [5] 1.51% [at 11.6 µM] | redox activity (% of DA3003) [6] 7.69% [at 11.5 µM]

NC(=O)CCCSc1nc(N)nc(-c2c(Cl)cc3c4c(cccc24)COC3)n1
inactive: Potency [1] | Potency [2] | Potency [3] | Potency [4] | Potency [5] | Potency [6]

C=C1C(=O)O[C@@H]2/C=C(/C)[C@@H](OC(C)=O)C/C=C(\C)C[C@@H](OC(=O)/C(=C/CO)CO)[C@@H]12
inactive: Potency [1] | Potency [2] | Potency [3] | Potency [4] | Potency [5]

CCC(C)C(=O)OC12C(OC(C)=O)C(C)C3(O)C(C=C(CO)CC4(O)C(=O)C(C)=CC43)C1C2(C)C (stereo not given)
inactive: Potency [1] | Potency [2] | Potency [3] | Potency [4] | Potency [5]

CCN(Cc1ccccc1)C(=O)Cn1c(=O)n(C)c2cnc(-c3ccccc3)nc21
inactive: Potency [1] | Potency [2] | Potency [3] | Potency [4] | Potency [5]

COc1ccc(S(=O)(=O)N2CCC[C@H]2C(=O)Nc2cc(C)cc(C)c2)cc1
inactive: Potency [1] | Potency [2] | Potency [3] | Potency [4] | Potency [5]

CCc1c[nH]c2ncnc(N3CC[C@](N)(CNC(=O)c4ccc(F)cc4F)C3)c12
inactive: Potency [1] | Potency [2] | Potency [3] | Potency [4] | Potency [5]

Cc1ccc(N2CCN(S(=O)(=O)N3CCCCC3)CC2)c(C)c1
inactive: Potency [1] | Potency [2] | Potency [3] | Potency [4] | Potency [5] | Potency [6]

CC1OC2OC(=O)C3(C)CC4C5(CO5)C5=CC(=O)OC(C)(C)C5=CC(=O)C4(C)C(C1=O)C23 (stereo not given)
inactive: Potency [1] | Potency [2] | Potency [3] | Potency [5]
active: Potency [4] 1.03 µM

Cc1ccc(C(=O)Nc2ccc(CN3CCN(C)CC3)c(C(F)(F)F)c2)cc1C#Cc1cnc2[nH]ncc2c1
inactive: Potency [1] | Potency [2] | Potency [4] | Potency [5]
active: Potency [3] 23.9 µM

Cc1cc2c(cc1N1C(=O)c3cccc4c(CCCO)ccc(c34)C1=O)n(C)c(=O)n2C
inactive: Potency [1] | Potency [2] | Potency [3] | Potency [4] | Potency [5]

O=C1COC2(CCN(S(=O)(=O)c3ccc(-c4ccc5cccnc5c4)cc3)CC2)CN1C1CC1
inactive: Potency [1] | Potency [2] | Potency [3] | Potency [4] | Potency [5]

N#Cc1ccc2ncnc(NCCc3ccccc3)c2c1
inactive: Potency [1] | Potency [2] | Potency [3] | Potency [4] | Potency [5] | Potency [6]

C=C(C)C1=C[C@@]2(C)C(=CC1=O)CC[C@@H](O)[C@@H]2C
inactive: Potency [1] | Potency [2] | Potency [3] | Potency [4] | Potency [5] | Potency [6]

C[C@H]1[C@H](/C=C/c2ccc(-c3ccccc3C#N)cn2)[C@@H]2[C@@H](C)OC(=O)[C@@H]2C[C@@H]1C
inactive: Potency [1] | Potency [2] | Potency [3] | Potency [4] | Potency [5] | Potency [6]

Cc1csc(N(C(=O)CSc2ccc(-c3ccccc3)nn2)C2CC2)n1
inactive: Potency [2] | Potency [3] | Potency [4] | Potency [5] | Potency [6]
active: Potency [1] 20.2 µM

CC(C)C(C)C(O)C1CC23CC(=O)C4(O)C(=C2CCC3C1C)C=CC1(O)CC(O)CCC14C (stereo not given)
inactive: Potency [1] | Potency [2] | Potency [3] | Potency [4] | Potency [5] | Potency [6]

CCC(C)/C=C(C)/C=C/C1=CC2=CC(=O)C3(C)OC(C)(O)C(C(=O)OC)C3C2=CO1 (stereo not given)
inactive: Potency [1] | Potency [2] | Potency [3] | Potency [4] | Potency [5] | Potency [6]

O=C(NCCN1CCC(n2c(=O)[nH]c3ccccc32)CC1)c1ccc2ccccc2c1
inactive: Potency [1] | Potency [2] | Potency [3] | Potency [4] | Potency [5] | Potency [6]
